Compound activity from PubChem BioAssay.
GCN5L2 inh: inhibitors of human GCN5L2 histone acetyltransferase; Q92830; GCN5L2 HAT assay, ThioGlo1 CoA-SH fluorescence; Potency, µM (series often up to 58.9 µM), actives largely listed as inhibitors; hit rate 0.21% among 390,000; AID 504327
Target sequence (Q92830 whole entry, looked up): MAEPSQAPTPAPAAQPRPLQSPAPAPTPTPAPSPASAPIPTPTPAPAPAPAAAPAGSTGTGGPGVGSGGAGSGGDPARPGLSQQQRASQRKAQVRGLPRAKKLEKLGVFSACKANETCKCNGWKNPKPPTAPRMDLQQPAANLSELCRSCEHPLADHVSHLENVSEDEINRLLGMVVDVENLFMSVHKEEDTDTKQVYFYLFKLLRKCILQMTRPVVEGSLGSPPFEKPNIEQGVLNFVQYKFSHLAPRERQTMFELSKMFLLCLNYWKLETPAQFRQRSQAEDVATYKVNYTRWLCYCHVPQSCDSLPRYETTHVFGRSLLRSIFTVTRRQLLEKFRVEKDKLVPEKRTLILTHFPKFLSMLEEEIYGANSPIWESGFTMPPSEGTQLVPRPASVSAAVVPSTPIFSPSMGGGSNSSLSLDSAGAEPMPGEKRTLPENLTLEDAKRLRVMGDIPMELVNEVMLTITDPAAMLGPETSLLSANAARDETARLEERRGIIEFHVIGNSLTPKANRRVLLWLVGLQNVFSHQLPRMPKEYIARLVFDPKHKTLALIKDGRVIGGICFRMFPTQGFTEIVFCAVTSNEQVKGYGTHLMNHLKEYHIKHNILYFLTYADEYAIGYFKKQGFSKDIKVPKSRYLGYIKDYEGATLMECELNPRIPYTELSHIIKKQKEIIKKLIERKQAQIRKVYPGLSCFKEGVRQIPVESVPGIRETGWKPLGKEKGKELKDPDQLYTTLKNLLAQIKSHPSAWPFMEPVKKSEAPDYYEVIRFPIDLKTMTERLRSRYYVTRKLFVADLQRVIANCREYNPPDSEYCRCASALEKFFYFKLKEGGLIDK
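Fluorescence readout, Ex340nm/Em540nm: ThioGlo1 (50uM final) reacts with free CoA thiol released as 20nM GCN5L2 acetylates H3(1-25) peptide (75uM) using acetyl-CoA (70uM). Compound and enzyme sat 15 min beforehand; 20 min room-temperature reaction.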
HEK293 tox: cytotoxic in the GLP-1 receptor inverse agonist counter-screen | HEK293 cAMP-luciferase reporter cells, luminescence, 24 h | hit rate 0.13% among 410,000 | Potency, µM (top dose mostly 38.3 µM), most hits filed as inhibitors | AID 624418;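 note: loss of luciferase light is scored as toxicity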
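Step one: seed cells (200 cells/uL, DMEM with 10% Nu serum, 1% pen-strep). Step two: 12-hour incubation at 37 deg C. Step three: pin 23 nL compound, incubate 24 hr. Step four: add luciferase reagent, read luminescence 12 min later.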
RGS4 inh: blocks human RGS4-accelerated GTP hydrolysis; Transcreener GDP fluorescence polarization, RGS4-accelerated GTP hydrolysis; Potency, µM (top dose mostly 114 µM), most hits filed as inhibitors; hit rate 0.039% among 390,000; AID 504845; note: nearly all actives have a fitted effect of over 75% in size
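MLSMR compounds (23 nl, pin-transferred) preincubated 10 min at room temperature with a 500nM (2x) first reagent, then RGS4 at 900nM (2x) plus Transcreener GDP mix added; fluorescence polarization (620/688 nm) read before and after 90 min at 30 °C.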
PTHR1 ag: activates the human parathyroid hormone receptor PTHR1; Q03431; HEK293 GP2 PTHR1 cells, GloSensor cAMP luminescence, 1 h; Potency, µM (series often up to 115 µM), most hits filed as activators; hit rate 0.075% among 410,000; note: nearly all actives have a fitted effect of over 55% in size
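HEK-293-derived GP2 cells expressing PTHR1 and a GloSensor cAMP reporter, 3,000/well, plated overnight, given luciferin plus IBMX (each 0.5 mM as added) for 1 h at 37 °C, then compound for 1 h at 37 °C. Luminescence was read after 15 min at room temperature.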
GLP1R inv ag: acts as inverse agonist at human GLP-1 receptor. P43220. HEK293 GLP-1R CRE-luciferase, luminescence, 24 h; GLP-1R form is constitutively active. Potency, µM (highest dose often 38.3 µM), actives largely listed as inhibitors. hit rate 1.6% among 410,000. AID 624417; note: nearly all actives have a fitted effect of over 55% in size
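Assay principle: reduced luminescence from a cAMP-responsive reporter in HEK293 cells co-expressing a constitutively active GLP-1R. Conditions: 24 hr compound incubation, 37 deg C, 5% CO2.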
GLP1R ag: activates the human GLP-1 receptor | P43220 | HEK293 GLP-1R CRE-luciferase, luminescence, 4-6 h; cells express a hypersensitive GLP-1R form | Potency, µM (doses to about 45.6 µM), usual class: activators | hit rate 0.007% among 380,000 | AID 624172
Of the large screens only hits and unclear results are named; the others gave an inactive call. Compounds with a hit are over-represented: about 1.8% of the library has one in this group of screens. Calls come from the whole dose curve; as a rule, active = well fitted curve in the direction sought with a large enough effect; inconclusive = small, poorly fitted or top-dose-only effect, or another doubt; inactive = no such curve, though single readings can be large; an effect the other way counts as inactive or inconclusive.

CCN(c1ccccc1)c1cc(NC)[n+](C)c(C)n1	none (no result: HEK293 tox, PTHR1 ag, GLP1R inv ag, GLP1R ag)
Cc1cc(C)cc(NC(=S)NC(=O)C2CC2)c1	HEK293 tox inconclusive, GLP1R inv ag 11µM
CCc1c(C2(O)CCCCC2)[nH]c2c(C(=O)OC)cc(Cl)cc12	GLP1R inv ag inconclusive
O=C(O)c1cccc(-n2cccc2/C=C2/NC(=O)N(c3cccc(Cl)c3)C2=O)c1	none
CCOc1ccc(S(=O)(=O)NCCC(=O)NCC(c2ccc(OC)cc2)N2CCCCC2)cc1 (stereo not given)	GLP1R inv ag inconclusive
COc1cccc(/C=N/NC(=O)c2ccoc2C)c1O	GLP1R inv ag 1.26µM
COc1cccc(CN(C)C(=O)c2cc(-c3cccs3)nc3ccccc23)c1	HEK293 tox inconclusive, GLP1R inv ag 6.31µM
COc1cccc2cc(-c3nc(Nc4cccc(C)c4C)sc3C)c(=O)oc12	GLP1R inv ag 10µM (no result: GLP1R ag)
COc1ccc(C(CNC(=O)C(C)(C)Oc2ccc(Cl)cc2)N2CCCCC2)cc1 (stereo not given)	HEK293 tox inconclusive, GLP1R inv ag inconclusive
COc1ccccc1-c1nn(-c2ccccc2)cc1C(=O)N1CCc2ccccc2C1	GLP1R inv ag 10µM
CCOc1ccc(C2=Nn3c(nnc3-c3ccc(OC)cc3)SC2)cc1	RGS4 inh inconclusive, GLP1R ag 10µM
COC(=O)c1ccc(C23CC4(C2)[C@H](CN(Cc2cccnc2)[C@@H]4c2ccccc2)C3c2ccc(C(F)(F)F)cc2)cc1 (stereo not given in full)	GLP1R inv ag inconclusive
O=C(Cn1c(C(=O)N2CCc3ccccc3C2)cc2sccc21)c1ccccc1	PTHR1 ag 22µM
NC(C(=O)O)C(O)c1ccc(O)c(O)c1 (stereo not given)	GCN5L2 inh 14.1µM (no result: HEK293 tox, RGS4 inh, PTHR1 ag, GLP1R inv ag)
Cc1cc(Sc2nnc(/N=C/N(C)C)s2)c2ccccc2n1	GLP1R inv ag 3.16µM
Cc1ccc(-c2ccc(CCC(=O)O)n2-c2cccc(O)c2)cc1	none
CCN1CCN(S(=O)(=O)c2ccc(Cl)c(C(=O)Nc3ccccc3N3CCCCC3)c2)CC1	GLP1R inv ag 10µM
FC(F)(F)COc1nc(OCC(F)(F)F)nc(N2CCN(c3ccccc3)CC2)n1	GLP1R inv ag 5.01µM
CCOC(=O)c1cccc(NC(=O)c2ccc3c(Cl)c4c(nc3c2)CCC4)c1	none
Cc1ccc(-c2nnc(SCC(=O)NCC3CCCO3)nc2-c2ccc(C)cc2)cc1 (stereo not given)	GLP1R inv ag inconclusive
COc1cccc(NC(CNS(=O)(=O)c2ccc(Cl)cc2)c2ccccc2)c1 (stereo not given)	HEK293 tox inconclusive, GLP1R inv ag 10µM (no result: GLP1R ag)
O=C(C1CCN(Cc2ccccc2O)CC1)N1CCN(Cc2ccc3c(c2)OCO3)CC1	GLP1R inv ag inconclusive
O=C(c1ccc(F)cc1)C(CCCCCC(CN1CCOCC1)C(=O)c1ccc(F)cc1)CN1CCOCC1 (stereo not given)	GLP1R inv ag 10µM
COc1ccc(CN2C(=O)CN(S(C)(=O)=O)CC2(C)C(=O)NCc2ccccc2)cc1OC (stereo not given)	none (no result: GCN5L2 inh, RGS4 inh, GLP1R ag)
O=c1cc(N2CCCCC2)c(-c2ccccc2)nn1Cc1ccc(F)cc1	GLP1R inv ag 2µM
Nc1c(C(=O)Nc2ccc(Br)cc2)sc2nc(N3CCOCC3)c3c(c12)CCCC3	none (no result: GCN5L2 inh, RGS4 inh)
CCOc1ccc(NC(=S)NC(=O)C2CCCC2)cc1	RGS4 inh inconclusive, GLP1R inv ag 10µM
COc1ccccc1Cc1c(C(C)(C)C)nc2c3ccccc3ccn12	GLP1R inv ag inconclusive (no result: GCN5L2 inh, RGS4 inh)
C[C@@H](CO)NC(=O)c1ccc2c3n(nc2c1)-c1ccccc1CO3	GLP1R inv ag 3.5µM
COc1ccc(N2CCN(CC(O)COc3ccc(C)c(C)c3)CC2)cc1 (stereo not given)	GLP1R inv ag inconclusive
O=C(/C=C/Nc1ccc(Br)cn1)c1cccc(OC(F)F)c1	GLP1R inv ag inconclusive
CC(C)Cn1c(N)c(C(=O)COC(=O)/C=C/c2ccccc2)c(=O)n(C)c1=O	GLP1R inv ag inconclusive
CC(C)C[C@H](CO)N(Cc1ccccc1)S(=O)(=O)N(Cc1ccccc1)[C@@H](CO)CC(C)C	HEK293 tox inconclusive, GLP1R inv ag 5.6µM
CCN1C/C(=C\c2cccc([N+](=O)[O-])c2)C(=O)/C(=C/c2cccc([N+](=O)[O-])c2)C1	HEK293 tox 5µM, GLP1R inv ag inconclusive
Cn1c(=O)c2c([nH]c(=S)n2CCCc2ccccc2)n(C)c1=O	GCN5L2 inh 11.2µM, RGS4 inh inconclusive
O=C(Nc1cc(-c2ccccc2F)nn1-c1ccccc1)c1ccccc1Br	GLP1R inv ag inconclusive (no result: GLP1R ag)
CN1C(=S)N(c2cccnc2)C(=O)/C1=C\c1ccc(N(C)C)cc1	HEK293 tox 10µM, GLP1R inv ag inconclusive
Cc1ccc(N2NC(C)(c3cccs3)NC2=S)cc1 (stereo not given)	HEK293 tox inconclusive, RGS4 inh inconclusive, GLP1R inv ag inconclusive
COc1cccc(CNC(=O)c2cc3c(s2)-c2c(C)cccc2OC3)c1	RGS4 inh inconclusive, GLP1R inv ag inconclusive (no result: GLP1R ag)
CC(C)Oc1ccc(CN2CCCC(CO)(Cc3ccccc3)C2)cc1CO (stereo not given)	GLP1R inv ag inconclusive
CC(=O)Nc1ccc(S(=O)(=O)NC(C)C(=O)NCC(c2ccco2)N2CCCCC2)cc1 (stereo not given)	none
COc1ccc(CCNC(=O)C2CCCN(c3ncccn3)C2)cc1 (stereo not given)	none
OCC1(Cc2ccccc2F)CCCN(Cc2c(F)ccc(F)c2F)C1 (stereo not given)	GLP1R inv ag 11.2µM
Cc1ccccc1Nc1nc(NCc2ccco2)c2ccccc2n1	HEK293 tox inconclusive, GLP1R inv ag 3.98µM
CCOc1ccc(C(=O)Nc2ccc3nc(N(CC)CC)cc(C)c3c2)cc1	GLP1R inv ag inconclusive
CCCN(CCC)C(=O)Cn1c(=O)n(-c2ccccc2)c(=O)c2c3c(sc21)CCCC3	GLP1R inv ag inconclusive
COc1ccc(S(=O)(=O)Nc2ccc(Nc3ccccc3)cc2)cc1	GLP1R inv ag 7.1µM (no result: GCN5L2 inh)
Cc1ccc(C)c(NC(=O)CSc2cn(CC(=O)N3CCCC3)c3ccccc23)c1	GLP1R inv ag inconclusive (no result: GLP1R ag)
O=C(CC(O)(CC(=O)OCc1ccccc1)C(=O)OCc1ccccc1)OCc1ccccc1	GLP1R inv ag 8.91µM (no result: GCN5L2 inh)
O=C(O)c1ccccc1Nc1ccc(CCc2ccc(Cl)c(Cl)c2)cc1	GCN5L2 inh 11.2µM (no result: HEK293 tox, RGS4 inh, PTHR1 ag, GLP1R inv ag, GLP1R ag)
Fc1ccc(Nc2nc(SCc3cccc(Cl)c3)nc3ccccc23)cc1	GLP1R inv ag 11.2µM (no result: GLP1R ag)
CCS(=O)(=O)N1CC(=O)N(c2ccc(C)c(C)c2)C(C)(C(=O)NC2CCCCCC2)C1 (stereo not given)	none (no result: GLP1R ag)
Cc1ccc2oc(=O)c3cc(C(=O)Nc4ccc(C)c(F)c4)sc3c2c1	none
CC(=O)N(CCCc1ccc(C(C)(C)C)cc1)CCCN(C)C	GLP1R inv ag inconclusive
